In PubChem BioAssay (NCATS):
Inconclusive results are not listed. Activity calls are given as the source filed them. Calls follow the shape of the dose curve; as a rule, active = well fitted curve in the direction sought with a large enough effect; inconclusive = small, poorly fitted or top-dose-only effect, or another doubt; inactive = no such curve, though single readings can be large; an effect the other way counts as inactive or inconclusive.

Assays:
[1] = qHTS for Inhibitors of Plasmodium falciparum (DD2) proliferation (AID 504314);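 also: parasite DNA measured by SYBR Green fluorescence after red cell lysis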
Method in brief: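 SYBR Green DNA-fluorescence growth assay: infected RBCs at 0.3% parasitemia, 2.5% hematocrit, 72 h compound exposure, 37C, 5% CO2; overnight lysis with dye at RT; normalized to 0.29 uM artemisinin and vehicle.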

[2] = qHTS for Inhibitors of Plasmodium falciparum (7G8) proliferation (AID 504316); also: series mostly up to about 6.7 µM; nearly all actives have a fitted effect of over 65% in size
Method in brief: (§1)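 Parasite growth measured as SYBR Green DNA fluorescence (ex 485, em 535 nm) after overnight lysis following 72 h culture at 37 °C, 0.3% parasitemia, 2.5% hematocrit. Values normalized against DMSO and 0.29 uM artemisinin controls, with plate-stack correction.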

[3] = qHTS for Inhibitors of Plasmodium falciparum (HB3) proliferation (AID 504318); also: nearly all actives have a fitted effect of over 60% in size
Method in brief: as §1

[4] = qHTS for Inhibitors of Plasmodium falciparum (CP250) proliferation (AID 504320)
Method in brief: as §1

Measured: Potency

COC(=O)C1C2CC(C)C(c3ccccc32)N1C(=O)C(F)(F)F (centres undefined)
inactive: all assays above
